# In PubChem BioAssay AID624483 (NMMLSC, 2012):
# “And” between values parts separate entries of the source, which are not always exact repeats. Equal values may be shown once. Out of some 360,000 compounds screened, about 11,000 (3.1%) were called active. Inconclusive results (about 2%) are left out. Rule as the data show it: active = fluorescence intensity above about 16000; inconclusive = no clear call, values can overlap the other calls; inactive = below that. Only a selection was taken, and actives are over-represented in it overall. Some structures have more than one record in an assay (separate samples or runs), and their calls can disagree.
# Test: compound fluorescence in toxin protease inhibitor counterscreen, primary screen, artefact control for toxin protease inhibitor project, biochemical, multiplex microsphere, HTS (AID 624483)
# Conditions: compound autofluorescence counterscreen, microsphere flow cytometry; stronger effect = higher value
row,SMILES,fluorescence intensity
1,COc1ccc(-c2nc(SCC(=O)N3CCCC3)n[nH]2)cc1,5340 (inactive)
2,O=C(CSCc1ccccc1Cl)NNC(=O)c1ccccc1,18500 (active)
3,Cc1nc(C(F)(F)F)ccc1C(=O)N1CCC1(C)C(=O)NS(=O)(=O)c1ccc(F)cc1F (stereo not drawn),3750 (inactive)
4,NCCCNC(=S)NCCCN(Cc1ccc(Cl)cc1)c1ccc(Br)cn1,3820 (inactive)
5,N=C1c2ccccc2-c2ccccc21,3590 (inactive)
6,Cc1ccc(-c2ccnc3nc(Sc4ncc(C(F)(F)F)cc4Cl)nn23)cc1,23100 (active)
7,Cc1nc2ncnn2c(C)c1CCC(=O)N1CCN(C(=O)c2ccco2)CC1,23100 (active)
8,C=CCn1c(N)cc(=O)nc1SCC(=O)Nc1cccc2ccccc12,4460 (inactive)
9,CCNc1nc(NC(C)C)nc(OCCOC(=O)c2ccccc2)n1,22900 (active)
10,COc1cccc(NC(=O)CN(C)C(=O)Cc2ccc(Cl)cc2Cl)c1,3890 (inactive)
11,CCCNC(=O)CSc1nc(Cc2ccccc2)nc2ccccc12,2990 (inactive)
12,O=C(O)c1ccc(NC(=O)c2cccs2)cc1,23200 (active)
13,O=C(CSc1nnc(-c2c[nH]c3ccccc23)o1)c1ccccc1,7930 (inactive)
14,CCOc1ccc(NC(=O)CSc2nncn2C)cc1,3760 (inactive)
15,Cc1ccc(Cc2c(-c3ccco3)nc3ccc(Cl)cn23)cc1,5920 (inactive)
16,CCCNC(=O)COc1coc(CN2CCN(Cc3ccccc3)CC2)cc1=O,5680 (inactive)
17,CCCCN(C=O)c1c(CC)nc2c(OCc3ccccc3C(=O)OC)cccn12,4040 (inactive)
18,CN(C)C(CNC(=O)c1cccc(S(=O)(=O)N2CCc3ccccc3C2)c1)c1ccccc1 (stereo not drawn),4070 (inactive)
19,O=C(Nc1ccc2sc3ccccc3c(=O)c2c1)c1ccccc1Cl,2540 (inactive)
20,Cc1ccc(NC(=O)CSc2nc(CSc3ccc(C)cc3)cc(=O)[nH]2)cc1,4220 (inactive)

row,SMILES,fluorescence intensity
1,COc1cccc(-n2c(=O)c3c(C)c(C(=O)N(C)C)sc3n(CC(=O)NCCc3ccc(OC)c(OC)c3)c2=O)c1,4050 (inactive)
2,O=C(CSc1nc2cccc(F)c2c(=O)n1-c1ccccc1)Nc1ccc2c(c1)CCC2,4620 (inactive)
3,Cc1ccc(C(=O)N2CCCC2)c(F)c1F,24700 (active)
4,O=C(c1cc(-c2ccncc2)nc2ccccc12)N1CCC2(CC1)OCCO2,23100 (active)
5,CCOC(=O)N1CCC(NC(=O)CCc2ccccc2)CC1,3630 (inactive)
6,CC(=O)Nc1ccc(NC(=O)CCCNC(=O)c2ccc(Cl)cc2)cc1,5820 (inactive)
7,CCCCc1ccc(S(=O)(=O)NC(=O)C2(C)CCN2C(=O)c2c(C)noc2C)cc1 (stereo not drawn),2860 (inactive)
8,Cc1ccc(C(=O)C[n+]2cc(-c3ccccc3)n3c2CCCCC3)cc1,25100 (active) and 2670 (inactive)
9,CC(C)(C)C(=O)CSc1nc2ccccc2o1,4330 (inactive)
10,CC(C)(C)OC(=O)N1CCN(C(=O)c2[nH]c(C(F)(F)F)nc2-c2ccccc2)CC1,5720 (inactive)
11,CCn1cc(C(=O)N2CC=C(c3ccccc3)CC2)c(=O)c2ccc(C)nc21,11100 (inactive)
12,Cn1ncc2c(Nc3cccc4ccccc34)ncnc21,3210 (inactive)
13,CCOC(=O)Cn1c(CN(Cc2ccccc2)Cc2ccccc2)nc2c1c(=O)[nH]c(=O)n2C,11200 (inactive)
14,CC(=O)Nc1cccc(NC(=O)CSc2nccn2Cc2ccc(F)cc2)c1,6150 (inactive)
15,CCc1ccc2nc(Nc3ncc(C(C)=O)c(C)n3)nc(C)c2c1,3620 (inactive)
16,Cn1c(NCc2cccnc2)nc2cc(-c3ccc(F)cc3)sc2c1=O,2810 (inactive)
17,COc1ccc(S(=O)(=O)NCc2ccc(C(=O)N(C)Cc3ccco3)cc2)cc1,10900 (inactive)
18,C#Cc1ccc(NC(=O)C2(C)CCN2C(=O)Cc2ccc(-c3ccccc3)cc2)cc1 (stereo not drawn),3720 (inactive)
19,O=S(=O)(NCc1ccccc1)c1ccc(S(=O)(=O)N2CCCC2)cc1,4970 (inactive)
20,COc1ccc(NC2=CC(=S)NC(C)(C)C2)cc1,26300 (active)

row,SMILES,fluorescence intensity
1,CC(C)[C@@H](C(=O)OCC(=O)c1ccc2c(c1)NC(=O)CO2)N1C(=O)c2ccccc2C1=O,3880 (inactive)
2,O=C(OCc1nc2ccccc2[nH]1)C1CCCCC1,2190 (inactive)
3,Cn1c2c(c(=O)n(C)c1=O)[C@@H]1c3c(ccc4ccccc34)OC[C@@H]1CO2,3510 (inactive)
4,CCCCN(CC)C(=O)CN(C)S(=O)(=O)c1cccc2nsnc12,6470 (inactive)
5,CCNC(=O)C1CCCN(C(=O)c2cc(F)ccc2C)CC1 (stereo not drawn),3900 (inactive)
6,COc1ccc(S(=O)(=O)N(C)C)cc1NC(=O)CSc1ncccn1,2020 (inactive)
7,O=C(NCCS(=O)(=O)N1CCN(c2ccc(F)cc2)CC1)c1ccc2c(c1)OCO2,4110 (inactive)
8,COc1ccc(NC(=O)CSc2nc(NS(=O)(=O)c3ccc(C)cc3)cc(=O)[nH]2)cc1,19100 (active)
9,Cc1ccc(C(c2nnnn2CS(=O)(=O)c2ccc(C)cc2)N2CCC(C)CC2)cc1 (stereo not drawn),4360 (inactive)
10,CC(=O)c1c(N2CCOCC2)nc(=S)n(Cc2ccccc2)c1C,2990 (inactive)
11,CCOC(=O)C1(C)CCCN(C(=O)c2ccc(N(C)C)cc2)C1 (stereo not drawn),9620 (inactive)
12,Cc1cccc(N2CCN(C(=O)/C=C/c3ccco3)CC2)c1C,2640 (inactive)
13,CCc1nc2ccc(C(=O)NCc3ccc(OC)cc3)cn2c1N(CC)Cc1cccc(Br)c1,4320 (inactive)
14,O=C(O)c1ccc(COc2c(F)c(F)cc(F)c2F)o1,5310 (inactive)
15,O=C(Nc1nnc(Cc2ccc(Cl)cc2)s1)c1ccncc1,5560 (inactive)
16,O=C(CNC(=O)c1cc2c(s1)CCC2)Nc1ccccc1Br,24100 (active)
17,Cc1noc(C)c1C(=O)N1CCC1(C)C(=O)NS(=O)(=O)c1ccc(C#N)cc1 (stereo not drawn),3990 (inactive)
18,CC(C)NS(=O)(=O)c1ccc(OCC(=O)Nc2ccc3c(c2)OCCO3)cc1,4280 (inactive)
